Assay outcomes as filed in PubChem.
Pol kappa inh-1: DNA polymerase kappa (human) inhibition. Q9UBT6. purified Pol kappa, fluorescent DNA synthesis assay, 10 min. Potency, µM (highest dose often 107 µM), most hits filed as inhibitors. actives 0.53% (n = 400,000). AID 588579
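Kinetic fluorescence readout at 0 and 10 min followed reaction start with substrate at 50 nM final. Beforehand, enzyme (10 nM Pol kappa) stood 15 min with compound at room temperature; buffer-only wells were negative controls.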
TDP1 block: blocks human tyrosyl-DNA phosphodiesterase 1 | Q9NUW8 | recombinant TDP1, AlphaScreen DNA substrate cleavage | Potency, µM (titrated, usually from 130 µM), hits mostly inhibitors | actives 0.28% (n = 350,000); note: nearly all actives have a fitted effect of over 40% in size
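Recombinant E. coli-expressed Tdp1 (1 nM) preincubated with compound 15 min at RT, then 5'-biotin/3'-phosphotyrosine-FITC DNA substrate (15 nM) added for 5 min. AlphaScreen beads (10 ug/ml) added, 10 min RT; tyrosine-FITC cleavage read as signal loss.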
Pol beta inh: inhibitors of human DNA polymerase beta; Pol beta primer extension/strand displacement, fluorescence kinetic; P06746; Potency, µM (top dose mostly 114 µM), hits mostly inhibitors; actives 1.3% (n = 340,000)
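Pol beta (10 nM) and compounds were preincubated 15 min at room temperature, then 50 nM substrate (final) started primer extension/strand displacement. Reads were taken at 0 and 10 min; concentration-response data were fitted to a four-parameter Hill equation.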
POLI inh: DNA polymerase iota (human) inhibition; Q9UNA4; Pol iota fluorescent replication assay, 10 min; Potency, µM (highest dose often 115 µM), hits mostly inhibitors; actives 1% (n = 390,000); AID 588590
Target sequence (Q9UNA4 whole entry, looked up): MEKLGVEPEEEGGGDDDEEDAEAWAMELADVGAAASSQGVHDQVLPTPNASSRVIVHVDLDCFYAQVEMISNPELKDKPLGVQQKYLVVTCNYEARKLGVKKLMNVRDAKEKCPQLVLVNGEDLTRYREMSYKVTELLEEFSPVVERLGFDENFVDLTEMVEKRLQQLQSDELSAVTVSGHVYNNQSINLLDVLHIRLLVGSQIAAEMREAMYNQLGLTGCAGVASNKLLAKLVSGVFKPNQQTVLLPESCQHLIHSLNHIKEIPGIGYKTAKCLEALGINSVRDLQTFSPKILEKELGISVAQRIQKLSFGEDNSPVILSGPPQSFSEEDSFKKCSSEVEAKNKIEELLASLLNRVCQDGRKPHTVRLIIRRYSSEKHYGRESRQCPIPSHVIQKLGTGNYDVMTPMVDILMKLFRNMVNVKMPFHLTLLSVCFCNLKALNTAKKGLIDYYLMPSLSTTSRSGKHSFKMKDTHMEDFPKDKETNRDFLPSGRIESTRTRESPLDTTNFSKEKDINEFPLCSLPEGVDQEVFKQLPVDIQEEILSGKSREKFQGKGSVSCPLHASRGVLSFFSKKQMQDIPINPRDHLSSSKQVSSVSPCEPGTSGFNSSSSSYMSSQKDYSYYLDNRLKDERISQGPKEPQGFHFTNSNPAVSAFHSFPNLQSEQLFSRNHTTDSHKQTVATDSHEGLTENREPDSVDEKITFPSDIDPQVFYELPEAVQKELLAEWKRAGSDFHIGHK
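Pol iota at 10 nM preincubated 15 min with compounds at room temperature; reaction started with fluorescent substrate, 50 nM final. Fluorescence read kinetically at 0 and 10 min; buffer-only wells as negative control.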
Pol eta inh-1: blocks human DNA polymerase eta activity; Q9Y253; recombinant Pol eta, fluorescent DNA replication assay; Potency, µM (top dose mostly 114 µM), hits mostly inhibitors; actives 1.2% (n = 390,000)
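Pol eta at 10 nM preincubated with compounds 15 min at room temperature; reaction started with fluorescent substrate (50 nM final) and read kinetically at 0 and 10 min.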
Pol kappa inh-2: confirmation of human DNA polymerase kappa inhibitors; Potency, µM, hits mostly inhibitors; shares compounds with Pol eta inh-1; purified Pol-kappa, fluorescent strand-displacement substrate; actives 76% (n = 920)
Pol eta inh-2: Pol eta (human) inhibition, cherry-pick confirmation; Pol eta primer extension, TAMRA/BHQ fluorescence, 10 min; Potency, µM, actives largely listed as inhibitors; shares compounds with Pol eta inh-1; AID 720502; actives 64% (n = 2,600)
Numbers stand for hits; – = inactive; ? = inconclusive; · = no result shown; [ ] = dose if it differs, or a comment. Hits are enriched below; roughly 2.4% of the tested compounds scored in any of these assays. Calls come from the whole dose curve; as a rule, active = well fitted curve in the direction sought with a large enough effect; inconclusive = small, poorly fitted or top-dose-only effect, or another doubt; inactive = no such curve, though single readings can be large; an effect the other way counts as inactive or inconclusive.

SMILES | Pol kappa inh-1 | TDP1 block | Pol beta inh | POLI inh | Pol eta inh-1 | Pol eta inh-2 | others
O=c1cc(-c2ccc(O)cc2)oc2cc(O[C@H]3OC(CO)C(O)C(O)C3O)cc(O)c12 (stereo partly drawn) | ? | – | · | · | · | ·
CCCc1ccc(C(=O)NNc2cc(Cl)ccc2Cl)cc1 | – | – | – | – | – | ·
O=C1CN(S(=O)(=O)c2ccc3c(c2)OCCO3)CCN1S(=O)(=O)c1c(F)cccc1F | · | – | · | · | · | ·
Cc1ccc2c(c1)-c1nc(-c3ccc4c(c3)NC(=O)CO4)cc(-c3ccc(F)cc3)c1CO2 | – | – | – | – | – | ·
Cc1ccc2nc(N)[nH]c(=O)c2c1Sc1ccncc1 | –[19.4 µM] | · | · | · | · | ·
Cc1ccn2c(=O)nc(SCC(=O)NC3CCCC3)nc2c1 | – | – | · | ? | 22.4µM | 75.7
Cc1ccc(NC(=O)CSc2ccc(-c3ccco3)nn2)cc1 | – | – | ? | – | – | ·
Cc1nnc(SCC2=C(C(=O)O)N3C(=O)C(NC(=O)Cn4ncc(Cl)c4C)C3SC2)s1 (stereo not drawn) | ? | – | 32µM | ? | 18µM | 27
Brc1cccc(/C=N/Nc2nn[nH]n2)c1 | – | – | – | – | – | ·
O=C(NC1CCCCC1)c1ccc2c(c1)sc1nc(-c3ccccc3)cn12 | – | – | – | – | – | ·
CN(C)C=Nc1ncc2c3ccccc3n(CCN(C)C)c2c1C#N | ? | – | ? | – | – | ·
CCCCC/C=C\C/C=C\C/C=C\C/C=C\CCCCCC(=O)O | –[19.4 µM] | – | · | · | · | ·
CC(C)COc1ccc(C(=O)Nc2nnc(S(=O)(=O)N(C)Cc3ccco3)s2)cc1 | – | – | – | – | – | ·
NC(=S)NN=Cc1nccc2ccccc12 | – | · | · | – | – | ·
Cc1c(Cl)cnc(NC(=O)COC(=O)[C@H](C)NC(=O)c2ccccc2)c1Cl | – | – | · | ? | 50.1µM | ? | Pol kappa inh-2=?
Cc1cc(C=C2C(=O)CCCC2=O)c(C)n1-c1ccccc1 | ? | – | ? | 17.8µM | 17.8µM | 75.7
COc1ccc(OCC(=O)N/N=C/c2cccn2-c2cccc(C(=O)O)c2)cc1 | 79µM | · | · | 10µM | 5µM | 30 | Pol kappa inh-2=21
Cc1ccc(OC(=O)CSc2nnc(CNC(=O)c3ccccc3)o2)cc1 | – | – | – | – | – | ·
CSc1nnc(-c2ccco2)c(-c2ccco2)n1 | ? | · | 8.91µM | ? | 11.2µM | ?
CC1CCN(S(=O)(=O)c2ccc3c(c2)C(Cl)(Cl)C(=O)N3)CC1 | · | · | · | · | 31.6µM | ?
O=C(CSc1nc2ccsc2c(=O)n1Cc1ccc(F)cc1)NCc1ccc(Cl)cc1 | – | – | – | – | – | ·
Cc1ccc(S(=O)(=O)N2CCCCC2)cc1C(=O)Nc1cccnc1 | – | 20µM | 32µM | 50µM | 18µM | 76
CC(=O)N=c1c(C#N)cc2c(=O)n3cccc(C)c3nc2n1Cc1ccco1 | – | · | ? | 39.8µM | 31.6µM | ?
C=CCc1cccc2cc(C(=O)Nc3ccccc3C(=O)O)c(=O)oc12 | – | – | ? | ? | 45µM | ?
Cc1ccc(C)c(/C=C(\C(=O)O)c2ccc(S(=O)(=O)N3CCCCC3)s2)c1 | ? | – | 22µM | ? | 50µM | ?
SMILES | Pol kappa inh-1 | TDP1 block | Pol beta inh | POLI inh | Pol eta inh-1 | Pol eta inh-2 | others
O=C1N/C(=C/c2cccn2-c2ccc(F)cc2)C(=O)N1Cc1ccccc1F | – | – | – | – | – | ·
Clc1cccc[n+]1CCCCCC[n+]1ccccc1Cl | – | · | · | – | · | ·
Cc1c(C(=O)O)c(O)cc2c1C(=O)c1c(O)c([C@@H]3O[C@H](CO)[C@@H](O)[C@H](O)[C@H]3O)c(O)c(O)c1C2=O | 50µM | – | · | ? | ? | ? | Pol kappa inh-2=42
CNc1c(Br)cc(/C=C2\C=C(C(O)c3cc(Br)c(NC)c(Br)c3)c3ccccc32)cc1Br (stereo not drawn) | – | · | · | – | · | ·
C/C(N)=C(/C#N)C(=O)CN1C(=O)NC(Cc2c[nH]c3ccccc23)C1=O (stereo not drawn) | ? | · | 28.2µM | ? | 31.6µM | ?
COc1ccc(S(=O)(=O)Nc2ccc(F)c(F)c2)cc1Cl | – | – | – | – | – | ·
CCC(C)NC(=O)CCc1c(C)nc2c(c(C)nn2-c2ccc(C)cc2)c1C (stereo not drawn) | – | – | – | – | · | ·
O=C(/C=C/c1ccc(-c2ccccc2[N+](=O)[O-])o1)c1ccco1 | ? | – | ? | ? | 40µM | 76
O=C1Nc2ccccc2Oc2cc(Oc3ccccc3)ccc21 | ? | · | – | 79.4µM | · | ?
Cc1ccccc1N1C(S)=C(C#N)C(=O)NC1c1ccco1 (stereo not drawn) | – | – | 28µM | 22µM | 28µM | ?
C#CCOCCOCCOCCNc1nc(N2CCOCC2)nc(N2CCN(C(=O)[C@H](Cc3cc4ccccc4[nH]3)n3cc([C@@H](N)C(C)CC)nn3)CC2)n1 (stereo partly drawn) | – | – | – | ? | – | ·
CCCCCCCCCCCCCC/C(C(=O)O)=C(\C)C(=O)O | – | – | · | · | · | ·
CC(C)N1C(=O)S/C(=C\c2ccc(-c3ccc(Cl)c(C(=O)O)c3)o2)C1=O | 50.1µM | 25.1µM | – | ? | 8.91µM | 26.9
O=C(O)c1cc(-c2ccc(/C=N/NC(=S)Nc3ccccc3)o2)ccc1Cl | 79.4µM | · | 28.2µM | 35.5µM | 20µM | ? | Pol kappa inh-2=75.2
Cc1ccccc1-c1nc(CN2CCC(C(=O)NCc3ccc(F)cc3)CC2)c(C)o1 | – | – | – | – | – | ·
O=C(NCCCCCCNC(=O)ON=C1CCCCC1)ON=C1CCCCC1 | – | – | · | · | · | ·
CC(=O)c1c(C(C)=O)c(C)n(-c2ccc(C(=O)O)cc2)c1C | – | – | – | – | – | ·
CCC(=O)NCCc1c[nH]c2ccccc12 | – | – | – | – | – | ·
COC(=O)Cc1cc(C)cc2c(=O)cc(-c3ccoc3)oc12 | – | · | · | ? | 50.1µM | ?
CCOc1ccc2nc(N3CCCC(C(=O)Nc4ccc(OC)cc4)C3)sc2c1 (stereo not drawn) | – | – | – | – | – | ·
Cc1cc(NC2=CC(=O)C(=O)c3ccccc32)no1 | – | · | · | ? | 22µM | ?
Cn1c(-c2ccccc2)cc(=O)c2ccccc21 | – | – | – | – | – | ·
CCc1sc(/C=C(/C#N)C(N)=S)cc1[N+](=O)[O-] | – | – | ? | ? | 20µM | 43
Cc1ccc(OCC(=O)N/N=C\c2ccc(-c3cccc(C(=O)O)c3)o2)c(C)c1 | 50.1µM | – | 20µM | ? | 3.55µM | 30.1
O=c1oc(-c2ccc(O)c(O)c2)cc2cc(O)cc(O)c12 | ? | – | · | 28µM | 10µM | 54 | Pol kappa inh-2=?
